# Measured values: PubChem BioAssay (NCATS)
# Results filed as inconclusive are left out. A call without a number means that no potency is given here. A number with no mark means an inactive call. Calls of active or inactive are those of the source. The call rests on the fitted dose curve; in most records, active means well fitted curve in the direction sought with a large enough effect; inconclusive means small, poorly fitted or top-dose-only effect, or another doubt; inactive means no such curve, though single readings can be large; an effect the other way counts as inactive or inconclusive. Where a SMILES comes first, the peptide text is derived from it.
# Tests used:
# [1] = biological target: Calcium and integrin-binding protein 1 (Homo sapiens) (UniProt Q99828); experiment: Primary qHTS for Identification of Calcium Integrin Binding Protein 1 (CIB1) Competitor (AID 1508620); conditions: CIB1-GST / FITC-alphaIIb peptide fluorescence polarization; series mostly up to 57.7 µM;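 further: GST tagged CIB1 binding a fluorescein labelled alphaIIb integrin peptide tracer; top concentration of the series differs between compounds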
# Chain of Calcium and integrin-binding protein 1 (Homo sapiens) (Q99828 whole entry, looked up): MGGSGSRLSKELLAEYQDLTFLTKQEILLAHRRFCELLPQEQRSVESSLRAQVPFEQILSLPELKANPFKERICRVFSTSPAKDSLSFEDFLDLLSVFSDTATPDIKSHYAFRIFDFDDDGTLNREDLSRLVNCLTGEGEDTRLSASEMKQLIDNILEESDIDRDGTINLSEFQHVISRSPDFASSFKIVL
# How it was run: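 Fluorescence polarization competition: CIB1-GST (1 uM final) preincubated with compound 15 min at room temperature, then FITC-labeled alphaIIb peptide (100 nM final) added for another 15 min. Polarization read at Ex 480/Em 540.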
# [2] = Primary qHTS for inhibitors of nuclear receptor binding SET domain protein 2 (NSD2) in an isogenic RCH-ACV NSD2 p.E1099K mutant (9B) (AID 1645876); conditions: RCH-ACV NSD2 E1099K (9B) viability, CellTiter-Glo, 72 h; series mostly up to 44.9 µM; further: nearly all actives have a fitted effect of over 70% in size; further: potency means the concentration at half of the fitted maximal effect
# [3] = Primary qHTS for inhibitors of nuclear receptor binding SET domain protein 2 (NSD2) in an RCH-ACV wild type WT cells (2C) (AID 1645877); conditions: RCH-ACV (leukaemia line) NSD2 WT (2C) viability, CellTiter-Glo, 72 h; series mostly up to 44.9 µM; further: nearly all actives have a fitted effect of over 70% in size; further: potency means the concentration at half of the fitted maximal effect
smiles,measurement,setting,value
CC1C(=O)OCC2=CC[N+]3([O-])CCC(OC(=O)C(C)(O)C1(C)O)C23 (stereo not given),Potency,[1],inactive
same,Potency,[2],inactive
same,Potency,[3],inactive
C=C1C(O)C(O)C2(CC3C(C)=CCC4C(C)(C(=O)O)CCCC34C)OC2C1O (stereo not given),Potency,[1],inactive
same,Potency,[2],inactive
same,Potency,[3],inactive
CC(/C=C/C=C(\C)C(=O)O[C@@H]1O[C@H](CO[C@@H]2O[C@H](CO)[C@@H](O)[C@H](O)[C@H]2O)[C@@H](O)[C@H](O)[C@H]1O)=C\C=C\C=C(C)\C=C\C=C(/C)C(=O)O[C@@H]1C[C@](O)(C(=O)O)C[C@@H](O)[C@H]1OC(=O)/C=C/c1ccc(O)c(O)c1,Potency,[1],inactive
same,"activity change, negative = viability loss",[2],-6.13% [at 9.23 µM]
same,"activity change, negative = cell killing",[3],-16.8% [at 9.23 µM]
C[C@@H]1C[C@H]2OC(=O)[C@@]3(C)CCC[C@](C)(C23)[C@@]1(O)CCC1=CC(=O)OC1O (stereo not given in full),Potency,[1],inactive
same,Potency,[2],inactive
same,Potency,[3],inactive
COC(=O)C1=COC(O[C@@H]2O[C@H](CO)[C@@H](O)[C@H](O)[C@H]2O)[C@@H]2[C@@](C)(O)[C@@H](OC(=O)/C=C/c3ccccc3)C[C@]12O (stereo not given in full),Potency,[1],inactive
same,Potency,[2],inactive
same,Potency,[3],inactive
CC1=C(C(=O)OC2OC(COC3OC(CO)C(O)C(O)C3O)C(O)C(O)C2O)C(C)(C)CCC1 (stereo not given),Potency,[1],inactive
same,Potency,[2],inactive
same,Potency,[3],inactive
CNc1nc(Cc2ccccc2)nc2c1CCNC[C@@H]2C,Potency,[1],inactive
same,Potency,[2],inactive
same,Potency,[3],inactive
O=C1C(Cl)=C(N2CCOCC2)C(=O)N1c1ccc(Cl)c(Cl)c1,Potency,[1],inactive
same,Potency,[2],7.96 µM (active)
same,Potency,[3],8.93 µM (active)
O=C(O)CC(CCc1ccccc1)OC1OC(CO)C(O)C(O)C1O (stereo not given),Potency,[1],inactive
same,Potency,[2],inactive
same,Potency,[3],inactive
CC1(C)CC[C@]2(C(=O)O[C@@H]3O[C@H](CO[C@@H]4O[C@H](CO[C@@H]5O[C@H](CO)[C@H](O)[C@H](O)[C@H]5O)[C@@H](O)[C@H](O)[C@H]4O)[C@@H](O)[C@H](O[C@@H]4O[C@H](CO)[C@@H](O)[C@H](O)[C@H]4O)[C@H]3O)[C@H](O)C[C@]3(C)C(=CCC4[C@@]5(C)CC[C@H](O[C@@H]6OC[C@@H](O)[C@H](O)[C@H]6O)[C@@](C)(C(=O)O)C5CC[C@]43C)[C@@H]2C1 (stereo not given in full),"activity change, negative = inhibition",[1],3.63% [at 12.4 µM]
same,outcome,[2],inactive [at 9.23 µM]
same,outcome,[3],inactive [at 9.23 µM]
COC(=O)C1=CO[C@@H](O[C@@H]2O[C@H](CO)[C@@H](O)[C@H](O)[C@H]2O)[C@@H]2[C@@H](C)[C@@H](OC(=O)/C=C/c3ccccc3)[C@@H](O)[C@H]12,Potency,[1],inactive
same,Potency,[2],inactive
same,Potency,[3],inactive
COc1ccc(/C=C/C(=O)O[C@@H]2[C@@H](O[C@@H]3O[C@H](CO)[C@@H](O)[C@H](O)[C@H]3O)[C@@H](O)[C@H](O[C@H]3C4C=CO[C@@H](O[C@@H]5O[C@H](CO)[C@@H](O)[C@H](O)[C@H]5O)C4[C@@]4(CO)O[C@@H]34)O[C@H]2C)cc1 (stereo not given in full),Potency,[1],inactive
same,"activity change, negative = viability loss",[2],-15.4% [at 9.23 µM]
same,"activity change, negative = cell killing",[3],-20.7% [at 9.23 µM]
C=C(C(=O)O)[C@@H]1CC[C@@]2(C)CCC[C@@](C)(O)[C@@H]2C1,Potency,[1],inactive
same,Potency,[2],inactive
same,Potency,[3],inactive
C=CC(C)(CC/C=C(\C)C(=O)OC)OC1OC(COC(=O)CC(C)(O)CC(=O)O)C(O)C(O)C1O (stereo not given),Potency,[1],inactive
same,Potency,[2],inactive
same,Potency,[3],inactive
CC12CC(O)C(O)C=C1c1cc(O)cc(O)c1C(=O)O2 (stereo not given),Potency,[1],inactive
same,Potency,[2],inactive
same,Potency,[3],inactive
COC1OC(O)C2(CCC3(O2)C(C)CC2OC(=O)C4(C)CCCC3(C)C24)C1O (stereo not given),Potency,[1],inactive
same,Potency,[2],inactive
same,Potency,[3],inactive
COc1cc(C(CO)C(OC2OC(CO)C(O)C(O)C2O)c2ccc(O)c(OC)c2)ccc1O (stereo not given),Potency,[1],inactive
same,Potency,[2],inactive
same,Potency,[3],inactive
CC(=O)C1CCC(=O)N1Cc1ccccc1 (stereo not given),Potency,[1],inactive
same,Potency,[2],inactive
same,Potency,[3],inactive
O=C(O)C(Cc1ccccc1)NC(=O)C1CCCN1 (stereo not drawn) (H-Pro-Phe-OH; configuration not given here),Potency,[1],inactive
same,Potency,[2],inactive
same,Potency,[3],inactive
CC/C=C\C(O)C(O)C1=C(C)C(=O)C2(O1)C(=O)NC(OC)(C(=O)c1ccccc1)C2O (stereo not given),Potency,[1],inactive
same,Potency,[2],inactive
same,Potency,[3],inactive
CC(=O)OC1C(O)/C(C)=C\C2C(OC(=O)c3ccccc3)C(C)CC2(OC(C)=O)C(OC(C)=O)C(C)/C=C/C(C)(C)C1OC(C)=O (stereo not given),Potency,[1],inactive
same,Potency,[2],inactive
same,Potency,[3],inactive
C=C(C)[C@@H]1CC[C@]2(C(=O)O)CC[C@]3(C)C(CCC4[C@]5(C)C(CC[C@]43C)C(C)(C)[C@@H](O)[C@@H]5C(=O)O)C12 (stereo not given in full),Potency,[1],inactive
same,Potency,[2],inactive
same,Potency,[3],inactive
CC(=O)OC1C(O)C(C)(O)C(/C=C/C(=O)O)C2(C)CCCC(C)(C)C12 (stereo not given),Potency,[1],inactive
same,Potency,[2],inactive
same,Potency,[3],inactive
Cc1occc(=O)c1O[C@@H]1O[C@H](CO)[C@@H](O)[C@H](O)[C@H]1O,Potency,[1],inactive
same,Potency,[2],inactive
same,Potency,[3],inactive
Cc1nc(-c2cccnc2)sc1C(=O)Nc1ccccc1-c1cn2c(CN3CCOCC3)csc2n1,Potency,[1],inactive
same,Potency,[2],inactive
same,Potency,[3],inactive
C[C@@H]1CCC2C(C)(C)[C@H](O)[C@H](O)C[C@]2(C)[C@@]12Cc1c(O)cc3c(c1O2)CN(CCCC(=O)O)C3=O (stereo not given in full),Potency,[1],inactive
same,Potency,[2],inactive
same,Potency,[3],inactive
O=C(/C=C/c1ccc(O)c(O)c1)O[C@H]1[C@@H]2C=CO[C@@H](O[C@@H]3O[C@H](CO)[C@@H](O)[C@H](O)[C@H]3O)[C@@H]2[C@@]2(CO)O[C@@H]12,Potency,[1],inactive
same,Potency,[2],inactive
same,Potency,[3],inactive
C=CC(C)(C)C12Nc3c(ccc4c3OC(C)(C)C=C4)C1(O)CC1C(=O)N3CCCC3C(=O)N12 (stereo not given),Potency,[1],inactive
same,Potency,[2],inactive
same,Potency,[3],inactive
C=C1CC[C@@H]2[C@@](C)(CO[C@@H]3O[C@H](CO)[C@@H](O)[C@H](O)[C@H]3O)[C@H](O)CC[C@@]2(C)[C@@H]1CC/C(C)=C/CO[C@@H]1O[C@H](CO)[C@@H](O)[C@H](O)[C@H]1O,Potency,[1],inactive
same,Potency,[2],inactive
same,Potency,[3],inactive
C=C1CC2C3(C)C=CC(=O)OC(C)(C)C3CC(OC(C)=O)C2(C)C2C(=O)OC(C)C(=O)C12C (stereo not given),Potency,[1],inactive
same,Potency,[2],inactive
same,Potency,[3],inactive
NC1Nc2ccccc2C1(N)CC1NC(=O)C(Cc2ccccc2)NC(=O)C(Cc2ccccc2)NC1=O (stereo not given),Potency,[1],inactive
same,Potency,[2],inactive
same,Potency,[3],inactive
COc1cc(O)cc2c1C(=O)OC(C)C2 (stereo not given),Potency,[1],inactive
same,Potency,[2],inactive
same,Potency,[3],inactive
C/C=C(/C)C(=O)OC1C2OC2C2(CO2)C2C3OC(=O)C(C)C3CCC12C (stereo not given),Potency,[1],inactive
same,Potency,[2],inactive
same,Potency,[3],inactive
CC1OC(O[C@H]2CC[C@@]3(C)C(CC[C@]4(C)C3CC=C3C5CC(C)(C)CC[C@]5(C(=O)OC5OC(CO)C(OC6OCC(OC7OCC(O)C(O)C7O)C(O)C6O)C(O)C5O)CC[C@]34C)C2(C)C)C(O)C(O)C1OC1OC(CO)C(O)C(OC2OC(CO)C(O)C(O)C2O)C1O (stereo not given in full),"activity change, negative = inhibition",[1],-8.26% [at 12.4 µM]
same,"activity change, negative = viability loss",[2],-12.9% [at 9.23 µM]
same,"activity change, negative = cell killing",[3],-19.1% [at 9.23 µM]
CC1(C)CC[C@]2(C(=O)O[C@@H]3O[C@H](CO)[C@@H](O)[C@H](O)[C@H]3O)CC[C@]3(C)C(=CCC4[C@@]5(C)C[C@H](O)[C@H](O[C@@H]6O[C@H](C(=O)O)[C@@H](O)[C@H](O)[C@H]6O)[C@@](C)(CO)C5CC[C@]43C)C2C1 (stereo not given in full),"activity change, negative = inhibition",[1],0.901% [at 12.4 µM]
same,"activity change, negative = viability loss",[2],-12.9% [at 9.23 µM]
same,"activity change, negative = cell killing",[3],-7.01% [at 9.23 µM]
COC(=O)C1=CO[C@@H](O[C@@H]2O[C@H](CO)[C@@H](O)[C@H](O)[C@H]2O)[C@@H]2[C@@H](C)[C@@H](O)C(O)[C@H]12 (stereo not given in full),Potency,[1],inactive
same,Potency,[2],inactive
same,Potency,[3],inactive
C/C=C(\C)C(=O)OCC1OC(OCC2OC(OC3(CO)OC(CO)C(O)C3O)C(O)C(O)C2O)C(O)C(O)C1O (stereo not given),Potency,[1],inactive
same,Potency,[2],inactive
same,Potency,[3],inactive
C=CC(C)(O)C1CC2C3(C)CCCC(C)(C)C3C(O)C(O)C2(C)O1 (stereo not given),Potency,[1],inactive
same,Potency,[2],inactive
same,Potency,[3],inactive
CC1(C)CC[C@]2(C(=O)O[C@@H]3O[C@H](CO)[C@@H](O)[C@H](O)[C@H]3O)CC[C@]3(C)C(=CCC4[C@@]5(C)C[C@@H](O)[C@H](O)[C@@](C)(CO)C5[C@H](O)C[C@]43C)C2[C@@H]1O (stereo not given in full),Potency,[1],inactive
same,Potency,[2],inactive
same,Potency,[3],inactive
CC1CCC2(C(=O)O)CCC3(C)C(=CCC4C5(C)C[C@@H](O)[C@@H](O)C(C)(CO)C5CCC43C)C2C1(C)O (stereo not given in full),Potency,[1],inactive
same,Potency,[2],6.32 µM (active)
same,Potency,[3],3.17 µM (active)
COC(=O)CCC1(C)C(C(C)(C)O)C(O)CC2(C)Oc3c(C)c4c(c(OC)c3CC21)C(=O)OC4 (stereo not given),Potency,[1],inactive
same,Potency,[2],inactive
same,Potency,[3],inactive
C[C@@H]1O[C@@H](O[C@H]2[C@H](O[C@H]3[C@H](O[C@H]4CC[C@@]5(C)C(CC[C@]6(C)C5CC=C5[C@@H]7CC(C)(C)CC(=O)[C@]7(C)CC[C@]56C)[C@@]4(C)CO)O[C@H](C(=O)O)[C@@H](O)[C@@H]3O)O[C@H](CO)[C@H](O)[C@@H]2O)[C@H](O)[C@H](O)[C@H]1O (stereo not given in full),Potency,[1],inactive
same,outcome,[2],inactive [at 9.23 µM]
same,outcome,[3],inactive [at 9.23 µM]
COc1ccc(OC2OC(CO[C@@H]3O[C@@H](C)[C@H](O)[C@@H](O)[C@H]3O)C(O)C(O)C2O)cc1OC (stereo not given in full),Potency,[1],inactive
same,Potency,[2],inactive
same,Potency,[3],inactive
C[C@@H]1CC[C@]2(C(=O)O[C@@H]3O[C@H](CO[C@@H]4O[C@H](CO)[C@@H](O)[C@H](O)[C@H]4O)[C@@H](O)[C@H](O)[C@H]3O)CC[C@]3(C)C(=CCC4[C@@]5(C)CC[C@H](O)[C@](C)(C(=O)O)C5CC[C@]43C)[C@@H]2[C@]1(C)O (stereo not given in full),Potency,[1],inactive
same,"activity change, negative = viability loss",[2],-2.63% [at 9.23 µM]
same,"activity change, negative = cell killing",[3],-8.35% [at 9.23 µM]
C[C@]1(OC(=O)/C=C/c2ccc(O)cc2)C[C@@H](O)[C@]2(O)C=CO[C@@H](O[C@@H]3O[C@H](CO)[C@@H](O)[C@H](O)[C@H]3O)C12 (stereo not given in full),Potency,[1],inactive
same,Potency,[2],inactive
same,Potency,[3],inactive
